Target: pT7_6His-AlfaTag-HOXD13 (human, UniProt P35453 263-343)
Assay: PADIT-seq
Settings: dsDNA, one strand shown

pT7_6His-AlfaTag-HOXD13, sequence (P35453 263-343): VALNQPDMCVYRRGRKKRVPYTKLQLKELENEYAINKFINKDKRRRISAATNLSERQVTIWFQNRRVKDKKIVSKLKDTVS

Sequence	binding signal
CTCGAGGATATCAAGATCTGGCCTCGGCAAGCTAAAAGGAACCTCTAGCTAGCCGACTCACTATAGGGATAATCGCCCTGAGCAAAGACC	-0.784 ± 0.107 log2FC
CTCGAGGATATCAAGATCTGGCCTCGGCATTTTAGATGGAACCTCTAGCTAGCCGACTCACTATAGGGATAATCGCCCTGAGCAAAGACC	0.542 ± 0.096 log2FC
CTCGAGGATATCAAGATCTGGCCTCGGCCGCGTAAAAGGAACCTCTAGCTAGCCGACTCACTATAGGGATAATCGCCCTGAGCAAAGACC	1.44 ± 0.0853 log2FC
CTCGAGGATATCAAGATCTGGCCTCGGCGAGGTAAAAGGAACCTCTAGCTAGCCGACTCACTATAGGGATAATCGCCCTGAGCAAAGACC	-0.51 ± 0.0909 log2FC
CTCGAGGATATCAAGATCTGGCCTCGGCCGCCCATAAGGAACCTCTAGCTAGCCGACTCACTATAGGGATAATCGCCCTGAGCAAAGACC	-0.213 ± 0.101 log2FC
CTCGAGGATATCAAGATCTGGCCTCGGCTGATGGGCGGGAACCTCTAGCTAGCCGACTCACTATAGGGATAATCGCCCTGAGCAAAGACC	-0.976 ± 0.109 log2FC
CTCGAGGATATCAAGATCTGGCCTCGGCATTTTAGGCGGAACCTCTAGCTAGCCGACTCACTATAGGGATAATCGCCCTGAGCAAAGACC	-0.396 ± 0.116 log2FC
CTCGAGGATATCAAGATCTGGCCTCGGCTGTCTAAAAGGAACCTCTAGCTAGCCGACTCACTATAGGGATAATCGCCCTGAGCAAAGACC	-0.572 ± 0.102 log2FC
CTCGAGGATATCAAGATCTGGCCTCGGCTGAGTAAAAGGAACCTCTAGCTAGCCGACTCACTATAGGGATAATCGCCCTGAGCAAAGACC	0.229 ± 0.0993 log2FC
CTCGAGGATATCAAGATCTGGCCTCGGCTTTTTACGTGGAACCTCTAGCTAGCCGACTCACTATAGGGATAATCGCCCTGAGCAAAGACC	2.42 ± 0.0834 log2FC
